Results from PubChem BioAssay (EPA / NIEHS).
Activity calls are given as the source filed them. The calls were made as follows: active = hit-call score of the fitted dose curve at least 0.9, where 1 is the maximum; inactive = score below 0.9.

Experiment: ATG_GATA_CIS: Attagene CIS-FACTORIAL HepG2 Assay for human GATA Binding Protein (AID 2282944)
Settings: HepG2 GATA cis-element reporter, Attagene multiplex mRNA; actives raise or lower the signal
Experimental: ATG_CIS is a cell-based, multiplexed-readout assay that uses HepG2, a human liver cell line, with measurements taken at 24 hours after chemical dosing in a 24-well plate.ATG_GATA_CIS is one of 52 assay component(s) measured or calculated from the ATG_CIS assay. It is designed to make measurements of mRNA induction, a form of inducible reporter, as detected with fluorescence intensity signals by Reverse transcription polymerase chain reaction (RT-PCR) and Capillary electrophoresis technology.Data from the assay component ATG_GATA_CIS was analyzed into 1 assay endpoint. This assay endpoint, ATG_GATA_CIS, was analyzed with bidirectional fitting relative to DMSO as the negative control and baseline of activity. Using a type of inducible reporter, measures of mRNA for gain or loss-of-signal activity can be used to understand the reporter gene at the transcription factor-level as they relate to the gene GATA1. Furthermore, this assay endpoint can be referred to as a primary readout, because this assay has produced multiple assay endpoints where this one serves a reporter gene function. To generalize the intended target to other relatable targets, this assay endpoint is annotated to the dna binding intended target family, where the subfamily is GATA proteins.
Human liver HepG2 cells are transiently transfected with multiple reporter transcription units (MRTUs) in 6-well plates using FuGene 6 reagent (Roche; 3 ml FuGene/1 mg DNA). The MRTU constructs are regulated by a cis-regulating element (promoter). […] A major difference between the CIS and TRANS system is that in CIS activities of endogenous TFs are measured, whereas the TRANS assay evaluates changes in activities of exogenous, chimeric NR-Gal4 proteins. […] At the end of 24 hour incubation, total RNA was isolated using TriZol reagent (Invitrogen). The isolated RNA is then reverse-transcribed using oligo(dT) primer and Mo-MLV reverse transcriptase (Invitrogen) with DNAse I (Ambion) treatment for 30 min. The one-tenth of the produced cDNA was amplified by PCR using Taq DNA polymerase (Invitrogen) and two reporter sequence-specific primers. The PCR products were fluorescently labeled by primer extension with 6-arboxyfluorescein (6-FAM) 5'-labeled reporter sequence-specific primer (2 min at 95 C, 20 s at 68 C and 10 min at 72 C) and these products were digested with 5U of HpaI (New England Biolabs) for 2h at 37 C. The fragments were purified using Qiaquick PCR columns (Qiagen), analyzed on an ABI 3130xL genetic analyzer (Applied Biosystems) with peak positions identified by using a set of X-rhodamine (ROX)-labeled MapMarker1000 molecular weight standards (BioVentures). The raw capillary electrophoresis data was processed using Attagraph software (Attagene).

Row | Compound | outcome
1 | CC(C)N(Cc1ccccc1)C(=O)C(C)(C)C | inactive
2 | COC(=O)Nc1nc2ccccc2[nH]1 | inactive
3 | CC(C)COC(=O)c1ccccc1C(=O)OCC(C)C | inactive
4 | Clc1ccc(Cl)c(Cl)c1 | inactive
5 | CCN(CC)CCO | inactive
6 | CN(C)c1ccccc1 | inactive
7 | Cc1cc(N=Nc2ccccc2C)ccc1N | inactive
8 | Cc1cccc(N)c1N | inactive
9 | OCCCl | inactive
10 | ClCCOCCCl | inactive
11 | CCCCC(CC)COC(=O)c1ccc(C(=O)OCC(CC)CCCC)c(C(=O)OCC(CC)CCCC)c1 (stereo not given) | inactive
12 | CCCCCCCCCCCCCN1CC(C)OC(C)C1 (stereo not given) | inactive
13 | N#CC(Br)Br | inactive
14 | Clc1ccccc1Cl | inactive
15 | c1ccc(N=Nc2ccccc2)cc1 | inactive
16 | [Cl-].[Cl-].[Hg+2] | inactive
17 | Nc1ccc(Cc2ccc(N)cc2)cc1 | inactive
18 | O=P(OCCCl)(OCCCl)OCCCl | inactive
19 | O=C(Nc1ccccc1)c1ccccc1I | inactive
20 | OCCOCCO | inactive

Row | Compound | outcome
21 | Brc1ccc(Oc2ccccc2)cc1 | inactive
22 | Nc1ccc(Oc2ccc(N)cc2)cc1 | inactive
23 | O=C(O)C1C2CCC(O2)C1C(=O)O (stereo not given) | inactive
24 | N#CC(Br)(Br)C(N)=O | inactive
25 | CCOC(=O)[C@]1(c2ccccc2)Oc2ccccc2[C@@H]1N | inactive
26 | Cc1ccc([N+](=O)[O-])cc1 | inactive
27 | CN(C)C(=O)Nc1ccc(Cl)cc1 | inactive
28 | O=C(Oc1ccc(Br)cc1)N1CCN2CCC1CC2 | inactive
29 | Nc1ccc(Cl)cc1N | inactive
30 | C=CCc1ccc2c(c1)OCO2 | inactive
31 | Cc1ccc(N=C=O)cc1N=C=O | inactive
32 | O=C1CCCO1 | inactive
33 | Cc1ccc(N)c(N)c1 | inactive
34 | Nc1ccc(N=Nc2ccccc2)cc1 | inactive
35 | CC(C)(C)OOC(C)(C)CCC(C)(C)OOC(C)(C)C | inactive
36 | c1ccc(NNc2ccccc2)cc1 | inactive
37 | Nc1cc(Cl)cc(C(=O)O)c1Cl | inactive
38 | CC(C)(O)c1cnn2c(-c3ccc(F)c(-c4c(F)cccc4C#N)c3)cnc2n1 | inactive
39 | c1ccc2c(c1)oc1ccccc12 | inactive
40 | CCOc1cccc(C2(N3CCN(c4ccccc4)CC3)CCC(C)CC2)c1 (stereo not given) | inactive
